Laboratory results reported in ChEMBL document CHEMBL3988442, “University of Dundee, Small-Polar-MMV Screening Library” (2021).

Target: AMP-activated protein kinase, AMPK (Homo sapiens) (UniProt P54646+O43741+P54619+Q9UGJ0+Q9Y478+Q13131+Q9UGI9)
Experiment: AMP-dependent Kinase enzyme assay. An in vitro enzyme assay that detects ADP turnover that is directly proportional to AMPK activity. This uses naive AMPK that is activated during the assay with MK-8722
Format: functional
Parameters: scale not given: direction of the effect not stated beside the values
Conditions: 30 µM

| SMILES | Percent Effect |
| --- | --- |
| O=C(N1CC(c2cccnc2)C1)C1(c2ccc(F)cc2)CCOCC1 | 0.43% |
| CN(Cc1ccccc1)c1cnn(CC2COCCO2)c(=O)c1 (stereo unspecified) | 10.8% |
| CCC(NCCn1cc(C)cn1)C(=O)Nc1cc(C)on1 (stereo unspecified) | -6.29% |
| O=C1CCCCN1Cc1cccc(OC(F)F)c1 | 11.1% |
| CN1CCC(Cc2cnc(CNC(=O)Cc3cccc(F)c3)cn2)CC1 | 3.91% |
| Cc1nccn1CCCN1CCC(c2nccn2CC2CCC2)CC1 | -9.78% |
| CC(C)[C@@H]1CN(c2ccc(C(F)(F)F)cn2)C[C@H]1NS(C)(=O)=O | 3.23% |
| Cc1n[nH]c(C)c1CCN(C)C(=O)c1ccc(CN2CCCCC2)cc1 | -2.68% |
| Cc1ccc(-n2cc(C(=O)NCc3nnc4n3CCCCC4)nn2)cc1 | 5.45% |
| O=c1c(CN2CCOCC2)coc2ccc(Cl)cc12 | -2.73% |
| CCNC(=O)c1ccnc(N2CCCC(COc3ccccc3C)C2)c1 (stereo unspecified) | -0.143% |
| C[S+]([O-])CCNC(=O)N1CCN(c2cc(F)ccc2F)CC1 (stereo unspecified) | 2.94% |
| CC(C)(C)c1cn2c(n1)C(CNCc1cnn3ccccc13)CCC2 (stereo unspecified) | -1.22% |
| Cc1cc(C2CCCN(CCc3ccc4c(c3)CCO4)C2)n[nH]1 (stereo unspecified) | 3.65% |
| Cc1nc2c(c(N[C@@H](CO)C(N)=O)n1)Cc1ccccc1OC2 | -0.406% |
| Cc1noc(OCC(=O)N2CCCCC2C)n1 (stereo unspecified) | -1.69% |
| Cc1ncccc1CNC(CCO)C1CCCCC1 (stereo unspecified) | -0.143% |
| CCn1cc(CN2CCC(c3ncc(Cl)cc3S(C)(=O)=O)CC2)c(C)n1 | 4.95% |
| CN(C)C(=O)CN1CCC(c2c(C(N)=O)sc3ncccc23)C1 (stereo unspecified) | 14.7% |
| CCCS(=O)(=O)N1CCN(CCCO)CC1 | 89.9% |
| CCC[C@@H]1CN(c2cncc(C(=O)N3CCOCC3)n2)C[C@H]1N(C)C | 14.3% |
| O=C(NCCNCc1cccc2c1OCCCO2)C1CCCC1 | -0.551% |
| CN(CC(=O)NC(C)(C)C)Cc1cccc2c1OCCO2 | -9.42% |
| CCc1nc2n(n1)CC(NCc1nc3ccccc3o1)CC2 (stereo unspecified) | 2.97% |

| SMILES | Percent Effect |
| --- | --- |
| COC1CCN(c2ccc(F)cc2CN(C)S(C)(=O)=O)CC1 | 6.29% |
| Cc1cc(CN(CC(N)=O)CC(C)C)no1 | -8.69% |
| Cc1noc(-c2ccc(N(C)Cc3nccs3)nc2)n1 | 5.7% |
| CCC(C)(CC(=O)OC)NCc1c(C)noc1C (stereo unspecified) | 4.75% |
| CN(CCc1ccccc1)c1cnn(CC2COCCO2)c(=O)c1 (stereo unspecified) | 8.71% |
| CC(C)n1cc(CN(Cc2ccc(F)cc2)CC2CCCO2)cn1 (stereo unspecified) | 5.24% |
| CSCC(C)(O)CNS(=O)(=O)c1ccc(F)cc1 (stereo unspecified) | -4.97% |
| COc1c(C(=O)NC(C)Cc2ccccc2Cl)c(C)nn1C (stereo unspecified) | 0.464% |
| N#Cc1ccc(Cl)cc1NCC1CCOC1 (stereo unspecified) | 5.95% |
| O=C(NCCN1CCOC1=O)c1cnc(-c2cccnc2)nc1 | -1.72% |
| CC(CC(=O)c1ccco1)NC(=O)c1ccccn1 (stereo unspecified) | -8.76% |
| O=C(CNc1ccc(OC2CCOC2)cc1)NCc1cccs1 (stereo unspecified) | 9.41% |
| CCCN(CCC)C(=O)c1cnn(C)c1C | 3.84% |
| Cc1c(CN2CCc3[nH]cnc3C2C2CC2)[nH]c2ccc(F)cc12 (stereo unspecified) | 3.62% |
| Cn1nnnc1SCC1(O)CCCCC1 | 32.1% |
| O=C(c1cnc2c(c1)CCC2)N1CCCC(CO)(CC2CC2)C1 (stereo unspecified) | 3.82% |
| CCOc1ccccc1CN(C)C(=O)CN1C(=O)OC[C@@H]1C(C)C | 5.19% |
| CS(=O)(=O)CCCN1CCSCC1c1ccc(Cl)cc1 (stereo unspecified) | -4.65% |
| CNS(=O)(=O)CC(=O)NCc1cc2c(s1)CCC(C)(C)C2 | -1.02% |
| CCCC1(CO)CCCN(C(=O)CN2CCN(CC)CC2)C1 (stereo unspecified) | -3.5% |
| CCCN1CCC(NCc2cccc(CN3CCOC(C)C3)c2)CC1 (stereo unspecified) | -4.13% |
| O=C(O)[C@@H]1CN(CCOCCO)C[C@H]1c1ccccc1 | 1.29% |
| FC(F)(F)c1ccnc(N2CCC(c3nccn3CC3CC3)CC2)n1 | 19.6% |
| COCc1nn(Cc2ccc(Cl)s2)c(=O)o1 | 6.29% |

| SMILES | Percent Effect |
| --- | --- |
| O=C(Nc1ccc(-c2csnn2)cc1)NC(CCO)C1CC1 (stereo unspecified) | 12.3% |
| Cc1nccn1CCCN1CCCC(c2nccn2CC2CCC2)C1 (stereo unspecified) | 1.25% |
| CC(C)(C)NC(=O)CNc1ncccn1 | 91.2% |
| Cc1cnn(CCNCC(=O)N2CCN(c3ccccn3)CC2)c1 | -14.7% |
| CC(O)Cc1cn(CC2CCN(C3CCSCC3)CC2)nn1 (stereo unspecified) | -7.5% |
| Cc1n[nH]c(C)c1CCc1ccc(S(C)(=O)=O)cc1 | 0.986% |
| Cc1ccc(-c2noc(C3CCN3C(=O)c3ccn(C)n3)n2)s1 (stereo unspecified) | 12% |
| COc1c(C)cnc(CN2CCn3c(nnc3C3CC3)C2)c1C | 8.46% |
| COc1ccccc1N1CCCC(NC(=O)Nc2cccnc2)C1 (stereo unspecified) | -1.53% |
| CNC(=O)c1cccnc1NCc1ccc(Cn2cccn2)cc1 | -3.46% |
| NC1CCCN(Cc2cccc(C(F)(F)F)c2)C1=O (stereo unspecified) | -0.911% |
| O=C(NCc1nnc2n1CCCC2)c1ccc(C2CCCO2)s1 (stereo unspecified) | -8.64% |
| CCN1CCN(C(=O)C2CCOC2)c2ccccc21 (stereo unspecified) | -4.37% |
| CCCc1nnc(N2CCC(N3CCN(CCO)CC3)CC2)o1 | -0.32% |
| COc1ccccc1NC(=O)CCNC(=O)c1ccoc1 | -6.87% |
| Cc1cnc(CCNC(=O)NCCc2ccc(O)cc2)s1 | 38.4% |
| Cc1occc1C(=O)N1CCCC(C2=Nc3ccccc3S(=O)(=O)N2)C1 (stereo unspecified) | 14.4% |
| NC(=O)c1ccnc(N2CCCC(CO)(Cc3ccc(F)cc3)C2)c1 (stereo unspecified) | 16.1% |
| Cc1cnn(C2CN(CCOc3ccc(C#N)cc3)C2)c1 | 5.88% |
| O=C1CCC2(CCOC2)CN1Cc1nncn1CCc1ccccc1 (stereo unspecified) | 14.2% |
| Cc1ccc(-c2cn(C3CCN(C(=O)[C@H]4CCCO4)CC3)nn2)cc1 | -0.746% |
| CN(Cc1ccc2c(c1)OCCO2)c1ncc(S(N)(=O)=O)s1 | -1.85% |
| Cc1ccc(CNC(C)(C)c2noc(C(C)(C)C)n2)o1 | 0.8% |
